# Reference: PubChem BioAssay AID2284357 (EPA ToxCast)
# Records with an inconclusive call do not appear. Activity calls are given as the source filed them. Rule for the calls: active = hit-call score of the fitted dose curve at least 0.9, where 1 is the maximum; inconclusive = response in the unintended direction; inactive = score below 0.9.
# Tested on: zebrafish Androgen Receptor (AR), gene 100005148
# Assay: ATG_zfAR_EcoTox2: Attagene TRANS-FACTORIAL EcoTox-2 HepG2 Assay for zebrafish Androgen Receptor (AR)
# Protocol: ATG_EcoTox2 is a cell-based, multiplexed assay created by modifying the existing Attagene TRANS-FACTORIAL system to include a panel of nuclear receptors from some or all the following species: human (Homo sapiens), african clawed frog (Xenopus laevis), rainbow trout (Oncorhynchus mykiss), japanese medaka (Oryzias latipes), and zebrafish (Danio rerio). The ECOTOX2-FACTORIAL format uses HepG2, a human liver cell line, with measurements taken at 24 hours after chemical dosing in a 24-well plate. ATG_zfAR_EcoTox2 is one of 29 assay components calculated in the ATG_EcoTox2 assay. It is designed to make measurements of mRNA induction, a form of inducible reporter, as detected with fluorescence intensity signals by Reverse transcription polymerase chain reaction (RT-PCR) and Capillary electrophoresis technology.The assay endpoint ATG_zfAR_EcoTox2 was analyzed in the positive analysis fitting direction relative to DMSO as the negative control and baseline of activity. Using a type of inducible reporter, measures of mRNA for gain-of-signal activity can be used to understand the reporter gene at the transcription factor-level as they relate to the gene AR. Furthermore, this assay endpoint can be referred to as a primary readout, because this assay has produced multiple assay endpoints where this one serves a reporter gene function. To generalize the intended target to other relatable targets, this assay endpoint is annotated to the nuclear receptor intended target family, where the subfamily is steroidal.
# Human liver HepG2 cells are transiently transfected with multiple reporter transcription units (MRTUs) in 6-well plates using FuGene 6 reagent (Roche; 3 ml FuGene/1 mg DNA). The MRTU constructs are regulated by a cis-regulating element (promoter). Each RTU expresses a GAL4-UAS that regulates the transcription of a nearby target reporter gene sequence. A major difference between the CIS and TRANS system is that in CIS activities of endogenous TFs are measured, whereas the TRANS assay evaluates changes in activities of exogenous, chimeric NR-Gal4 proteins. […] At the end of 24 hour incubation, total RNA was isolated using TriZol reagent (Invitrogen). The isolated RNA is then reverse-transcribed using oligo(dT) primer and Mo-MLV reverse transcriptase (Invitrogen) with DNAse I (Ambion) treatment for 30 min. The one-tenth of the produced cDNA was amplified by PCR using Taq DNA polymerase (Invitrogen) and two reporter sequence-specific primers. The PCR products were fluorescently labeled by primer extension with 6-arboxyfluorescein (6-FAM) 5'-labeled reporter sequence-specific primer (2 min at 95 C, 20 s at 68 C and 10 min at 72 C) and these products were digested with 5U of HpaI (New England Biolabs) for 2h at 37 C. The fragments were purified using Qiaquick PCR columns (Qiagen), analyzed on an ABI 3130xL genetic analyzer (Applied Biosystems) with peak positions identified by using a set of X-rhodamine (ROX)-labeled MapMarker1000 molecular weight standards (BioVentures). The raw capillary electrophoresis data was processed using Attagraph software (Attagene).
row,Compound,outcome
1,CC(C)OC(=O)C(C)(C)Oc1ccc(C(=O)c2ccc(Cl)cc2)cc1,inactive
2,Cc1cccc(Nc2cc(Cl)nc(SCC(=O)O)n2)c1C,inactive
3,CC(C)(Oc1ccc(Cl)cc1)C(=O)O,inactive
4,CC(c1cc2ccccc2s1)N(O)C(N)=O (centres undefined),inactive
5,C[C@@H]1C[C@H]2[C@@H]3CCC4=CC(=O)C=C[C@]4(C)[C@@]3(F)[C@@H](O)C[C@]2(C)[C@@]1(O)C(=O)COP(=O)(O)O,inactive
6,Cc1ccc(C)c(OCCCC(C)(C)C(=O)O)c1,inactive
7,CC(C)(Oc1ccc(C2CC2(Cl)Cl)cc1)C(=O)O (centres undefined),inactive
8,C=C(c1ccc(C(=O)O)cc1)c1cc2c(cc1C)C(C)(C)CCC2(C)C,inactive
9,C[C@]12C=CC(=O)C=C1CC[C@@H]1[C@@H]2C(=O)C[C@@]2(C)[C@H]1CC[C@]2(O)C(=O)CO,inactive
